# Source: PubChem BioAssay (NCATS)
# Inconclusive results are not listed. Where a call stands in place of a potency, no number is given. The source made the active and inactive calls. Calls come from the whole dose curve; as a rule, active = well fitted curve in the direction sought with a large enough effect; inconclusive = small, poorly fitted or top-dose-only effect, or another doubt; inactive = no such curve, though single readings can be large; an effect the other way counts as inactive or inconclusive.
# Experiments:
# [1] = target: Phospholipid hydroperoxide glutathione peroxidase GPX4 (Homo sapiens) (UniProt P36969); assay: Primary qHTS Assay for Inhibitors of Recombinant Selenoprotein Glutathione Peroxidase 4 (GPX4) (AID 1845192); note: nearly all actives have a fitted effect of over 65% in size; note: potency is the fitted concentration of half-maximal effect
# Phospholipid hydroperoxide glutathione peroxidase GPX4 (Homo sapiens), sequence (P36969 whole entry, looked up): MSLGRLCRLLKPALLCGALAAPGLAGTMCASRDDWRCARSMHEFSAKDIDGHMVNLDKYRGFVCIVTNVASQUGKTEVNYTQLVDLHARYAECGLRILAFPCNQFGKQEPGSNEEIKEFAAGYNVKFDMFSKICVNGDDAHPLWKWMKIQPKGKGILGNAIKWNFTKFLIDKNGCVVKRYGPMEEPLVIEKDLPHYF
# Summary of the method: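 GR-coupled assay: recombinant GPX4 preincubated 30 min with compound at room temperature; final 200 nM GPX4, 1 mM GSH, 0.5 mM cumene hydroperoxide, 0.5 mM NADPH, 100 nM GR, 0.01% BSA, pH 7.5 Tris. NADPH fluorescence (340/450 nm) read at 0 and 15 min.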
# [2] = target: Luciferin 4-monooxygenase (Photinus pyralis) (UniProt P08659); assay: Primary firefly luciferase (FLuc) qHTS assay for identification of artifact compounds. (AID 1845220); note: nearly all actives have a fitted effect of over 60% in size
# Summary of the method: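 Enzymatic FLuc inhibition assay: compounds pre-exposed to luciferin/ATP (10 uM each) for 15 min, then purified P. pyralis enzyme at 10 nM added. Read-out: luminescence at 5 min.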
# [3] = Primary fluorescence-based thiol-reactive (MSTI) qHTS assay for identification of artifact compounds. (AID 1845221); note: nearly all actives have a fitted effect of over 65% in size; note: potency is the fitted concentration of half-maximal effect
# Summary of the method: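 One-hour, room-temperature, dark incubation of compound with 4 uM MSTI in PBS (pH 7.4, 2% DMSO) precedes a fluorescence read at 525 nm excitation, 598 nm emission; Hill-equation fitting yields concentration-response values.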
# [4] = tested on: Nanoluciferase (engineered Oplophorus gracilirostris luciferase); assay: Primary Nanoluciferase (NLuc) qHTS assay for identification of artifact compounds. (AID 1845222);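 note: NLuc secreted into diluted conditioned medium of S16 cells; series mostly up to about 54 µM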
# Summary of the method: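 S16 cell supernatant NLuc, 1:55; cpds qHTS; 15 min RT dark; Nano-Glo substrate 1:100, 5 min; luminescence; Hill fit of % inhibition.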
# [5] = Primary redox qHTS assay for identification of artifact compounds. (AID 1845223)
# Summary of the method: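 Amplex Red (25 uM) and HRP (250 mU/mL) in HBSS, with compounds for 15 min, then 250 uM DTT for 30 min, room temperature, dark. Fluorescence 525/598 nm read; normalized to DMSO and 10 uM DA3003; Hill fit.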
# [6] = Quantitative High-Throughput drug screen in 47 multiple myeloma cell lines against the NCATS MIPE library collection: FR4_PLB cell viability assay (AID 1918924; note: nearly all actives have a fitted effect of over 35% in size; note: potency is the fitted concentration of half-maximal effect)
# Summary of the method: (§1)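 Myeloma cell lines, 500 cells per well, exposed to MIPE 4.0 library compounds for 48 h at 37C, 5% CO2. Viability from ATP by CellTiter-Glo luminescence; normalised to DMSO (100%) and media-only (0%) wells.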
# [7] = Quantitative High-Throughput drug screen in 47 multiple myeloma cell lines against the NCATS MIPE library collection: Delta47_JCRB cell viability assay (AID 1918925; note: nearly all actives have a fitted effect of over 45% in size; note: potency is the fitted concentration of half-maximal effect)
# Summary of the method: (§2)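 Primary qHTS used for cherry-picking: cells at 500/well, library compounds for 48 h (37C, 5% CO2), luminescent ATP assay.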
# [8] = Quantitative High-Throughput drug screen in 47 multiple myeloma cell lines against the NCATS MIPE library collection: EJM_DSMZ cell viability assay (AID 1918926; note: nearly all actives have a fitted effect of over 30% in size; note: potency is the fitted concentration of half-maximal effect)
# Summary of the method: as §2
# [9] = Quantitative High-Throughput drug screen in 47 multiple myeloma cell lines against the NCATS MIPE library collection: ARP1_JJKsccF8 cell viability assay (AID 1918928; note: nearly all actives have a fitted effect of over 40% in size; note: potency is the fitted concentration of half-maximal effect)
# Summary of the method: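 Myeloma cells at 500 per well in 1536-well format treated with MIPE 4.0 library by pin transfer for 48 h at 37C, 5% CO2. Viability from ATP luminescence (CellTiter-Glo), normalized to DMSO (100%) and media-only (0%) wells.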
# [10] = Quantitative High-Throughput drug screen in 47 multiple myeloma cell lines against the NCATS MIPE library collection: Karpas620_DSMZ cell viability assay (AID 1918959); note: nearly all actives have a fitted effect of over 30% in size; note: potency is the fitted concentration of half-maximal effect
# Summary of the method: as §1
# [11] = target: Glutathione peroxidase 1 (Homo sapiens) (UniProt P07203); assay: Primary qHTS Assay for Inhibitors of Recombinant Selenoprotein Glutathione Peroxidase 1 (GPX1) (AID 1845191); note: nearly all actives have a fitted effect of over 65% in size
# Glutathione peroxidase 1 (Homo sapiens), sequence (P07203 whole entry, looked up): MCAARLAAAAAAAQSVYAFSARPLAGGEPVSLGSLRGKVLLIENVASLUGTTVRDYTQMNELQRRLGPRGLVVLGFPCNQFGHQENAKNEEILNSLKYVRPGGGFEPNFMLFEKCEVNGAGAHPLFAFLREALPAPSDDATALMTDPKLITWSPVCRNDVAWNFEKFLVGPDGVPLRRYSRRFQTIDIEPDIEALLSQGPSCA
# Summary of the method: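 GR-coupled assay: compounds preincubated 30 min at room temperature with GPX1, then reaction started with CHP; final 10 nM GPX1, 1 mM GSH, 0.5 mM CHP, 0.5 mM NADPH, 100 nM GR, 0.01% BSA, pH 7.5 Tris buffer. NADPH fluorescence (340/450 nm) read at 0 and 15 min.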
# [12] = Quantitative High-Throughput drug screen in 47 multiple myeloma cell lines against the NCATS MIPE library collection: AMO1_DSMZ cell viability assay (AID 1918927; note: nearly all actives have a fitted effect of over 30% in size; note: potency is the fitted concentration of half-maximal effect)
# Summary of the method: as §2
# [13] = Quantitative High-Throughput drug screen in 47 multiple myeloma cell lines against the NCATS MIPE library collection: ARD_JJKsccE7 cell viability assay (AID 1918929; note: potency is the fitted concentration of half-maximal effect)
# Summary of the method: as §2
SMILES,Potency [1],Potency [2],Potency [3],Potency [4],outcome [5],Potency [6],Potency [7],Potency [8],Potency [9],Potency [10],Potency [11],Potency [12],Potency [13]
CC(C)(OCc1nn(Cc2ccccc2)c2ccccc12)C(=O)O,inactive,inactive,inactive,inactive,inactive,inactive,inactive,9.35 µM (active),inactive,inactive,–,–,–
NC(=O)c1ccc(N(C(N)=O)c2c(F)cccc2F)nc1-c1ccc(F)cc1F,inactive,inactive,inactive,inactive,inactive,inactive,5.9 µM (active),–,inactive,inactive,–,–,–
Cc1ccc(NC(=O)c2cccc(N(C)C)c2)cc1NC(=O)c1ccc(O)cc1,–,–,–,–,–,–,–,–,–,5.9 µM (active),inactive,0.235 µM (active),–
CCC[C@H](Nc1nc(-c2ccc(NC(=O)NCC)c(OC)c2)ncc1C)c1cccnc1,–,–,–,–,–,–,–,–,0.0083 µM (active),–,inactive,0.001 µM (active),0.001 µM (active)
NS(=O)(=O)c1ccc(Nc2nc(OCC3CCCCC3)c3[nH]cnc3n2)cc1,–,–,inactive,inactive,inactive,–,16.6 µM (active),23.5 µM (active),–,–,inactive,18.7 µM (active),16.6 µM (active)
C=CC(=O)Nc1cccc(Sc2nc(Nc3ccc(N4CCN(C)CC4)cc3)ncc2Cl)c1,inactive,inactive,3.36 µM (active),inactive,inactive,–,–,18.7 µM (active),–,–,–,–,–
O=C(Nc1ccc(OC(F)(F)F)cc1)c1sccc1NCc1ccnc2ccccc12,inactive,–,inactive,inactive,inactive,4.69 µM (active),5.26 µM (active),–,–,4.69 µM (active),–,23.5 µM (active),–
COc1ccc(-c2ccc3ncc4c(c3c2)n(-c2ccc(N3CCNCC3)c(C(F)(F)F)c2)c(=O)n4C)cn1,inactive,inactive,inactive,inactive,–,–,–,0.0332 µM (active),–,0.0833 µM (active),–,–,–
CN1N=C(N)c2cn([C@@H]3O[C@H](COP(=O)(O)O)[C@@H](O)[C@@H]3O)c3ncnc1c23,–,–,–,–,–,–,–,7.43 µM (active),0.469 µM (active),0.0833 µM (active),inactive,0.0935 µM (active),–
CCCCC(F)(F)[C@@]1(O)CC[C@H]2[C@H](CC(=O)[C@@H]2CCCCCCC(=O)O)O1,inactive,inactive,inactive,inactive,–,inactive,inactive,inactive,inactive,inactive,–,inactive,inactive
N#CC(c1ccc(Cl)cc1)c1c(Cl)cc(-n2ncc(=O)[nH]c2=O)cc1Cl (stereo unspecified),–,–,–,–,–,–,23.5 µM (active),16.6 µM (active),–,10.5 µM (active),inactive,5.26 µM (active),18.7 µM (active)
CC[C@H](C=C[C@@H](C)[C@H]1CC[C@H]2[C@@H]3CC=C4C[C@@H](O)CC[C@]4(C)[C@@H]3CC[C@]12C)C(C)C,inactive,–,–,–,–,–,–,7.24 µM (active),inactive,inactive,–,–,inactive
C[C@@H]1O[C@@H](O[C@H]2CC[C@@]3(C)[C@H](CC[C@@H]4[C@H]3C[C@@H](O)[C@]3(C)[C@@H](C5=CC(=O)OC5)CC[C@]43O)C2)C[C@H](O)[C@@H]1O[C@H]1C[C@H](O)[C@H](O[C@H]2C[C@H](O)[C@@H](O)[C@@H](C)O2)[C@H](C)O1 (stereo in doubt),–,–,–,–,–,0.0762 µM (active),0.241 µM (active),0.27 µM (active),0.171 µM (active),0.171 µM (active),–,0.0679 µM (active),0.121 µM (active)
CN(C)c1ccccc1CN1CCCN(Cc2ccccc2N(C)C)C1c1ccncc1,inactive,–,–,–,–,18.7 µM (active),20.9 µM (active),–,–,–,–,16.6 µM (active),18.7 µM (active)
CC1(C)C(N(O)C(=O)Nc2ccc(Cl)cc2)N(c2ccc(Cl)cc2)C(=O)N1CC(=O)NN=CC=Cc1ccc([N+](=O)[O-])o1 (stereo unspecified),–,–,–,–,–,13.2 µM (active),7.43 µM (active),16.6 µM (active),7.43 µM (active),inactive,–,inactive,inactive
Cc1cc(C(C)Nc2ccccc2)c2nc(N3CCOCC3)cc(=O)n2c1 (stereo unspecified),inactive,–,inactive,inactive,inactive,–,9.35 µM (active),–,–,–,–,18.7 µM (active),–
C=C1c2cccc(O)c2C(O)=C2C(=O)[C@@]3(O)C(O)=C(C(N)=O)C(=O)[C@@H](N(C)C)[C@@H]3[C@@H](O)[C@H]12,11.4 µM (active),–,–,–,–,–,–,9.35 µM (active),23.5 µM (active),inactive,–,inactive,–
CC(NCCc1ccc(O)cc1)C(O)c1ccc(O)cc1 (stereo unspecified),inactive,–,–,–,–,inactive,inactive,–,–,inactive,–,inactive,inactive
CCn1c(-c2nonc2N)nc2cncc(CNC3CCNCC3)c21,inactive,–,inactive,inactive,inactive,inactive,–,inactive,10.5 µM (active),–,–,–,–
COc1cc(F)c(C(C)C)cc1-c1ccc(C(F)(F)F)cc1CN1C(=O)O[C@H](c2cc(C(F)(F)F)cc(C(F)(F)F)c2)[C@@H]1C,inactive,–,–,–,–,inactive,inactive,inactive,–,inactive,–,inactive,inactive
